Source: PubChem BioAssay (National Center for Advancing Translational Sciences (NCATS))
Cycloheximide cs: counter-screen hit for Shiga toxin inhibitors, cycloheximide. max response, %. AID 2314. 300,000 compounds, 12% hits. cell reporter, cycloheximide protein synthesis inhibition counterscreen; in the data active = max response mostly above about 13%, no sharp cut-off; inactive = mostly below about 14%; also: read at 38.3 µM for the half of the compounds with a filed dose; 0% is about no effect
NS1 inh: influenza NS1 inhibition. Potency, µM (series often up to 46.1 µM), inactives show at the top dose activity, positive = more growth. 270,000 compounds, 0.4% hits; also: potency is read from the fitted curve at half-maximal effect; actives are rising curves; nearly all actives have a fitted effect of over 50% in size
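In this qHTS, NS1 from influenza A is expressed in budding yeast, where it slows growth. Cells are switched from glucose to 2% galactose medium (pH 6.0, -URA), treated with compound, and growth recovery is read at OD600.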
Pf growth 48h: P. falciparum growth inhibition at 48 hours (one generation) | P. falciparum luciferase growth in erythrocytes, 48 h | Potency, µM (highest dose often 28.7 µM), for the others: top-dose activity change, negative = inhibition, most hits filed as inhibitors | 310,000 compounds, 5.9% hits; active = well fitted inhibition curve with a large enough effect; inconclusive = small, poorly fitted or top-dose-only effect, or another doubt; inactive = no such curve, though single readings can be large or run the other way; also: potency is read from the fitted curve at half-maximal effect; % is scaled to controls: 0 for no effect and ±100 for the full control effect
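Luminescence readout; reporter = integrated firefly luciferase in P. falciparum. RBC culture at 2% hematocrit, 0.1% parasitemia final, 37 C/5% CO2; decreased signal taken as growth inhibition.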
SARS PLP yeast: SARS-CoV PLP inhibition in yeast; S. cerevisiae expressing SARS-CoV PLpro, growth rescue; Potency, µM (highest dose often 32.9 µM), without a hit: top-dose activity, positive = growth rescue, hits mostly activators; 330,000 compounds, 0.19% hits; also: potency is read from the fitted curve at half-maximal effect; 0% is about no effect; nearly all actives have a fitted effect of over 55% in size
Shiga toxin inh: inhibitors of Shiga toxin in Vero cells | AID 2315 | 290,000 compounds, 9.2% hits | Vero cells, Shiga toxin protein synthesis inhibition reporter | inhibition, % at 38.7 µM; in the data active = inhibition mostly above about 28%, no sharp cut-off; inactive = mostly below about 43%; also: 0% is about no effect
Pf growth 96h: P. falciparum growth inhibition at 96 hour, primary screen for plastid delayed-death inhibitors; P. falciparum luciferase reporter growth, 96 h; Potency, µM (highest dose often 28.7 µM), inactives show at the highest dose activity change, negative = inhibition, hits mostly inhibitors; 320,000 compounds, 6.9% hits; AID 504834; active = well fitted inhibition curve with a large enough effect; inconclusive = small, poorly fitted or top-dose-only effect, or another doubt; inactive = no such curve, though single readings can be large or run the other way; also: potency is read from the fitted curve at half-maximal effect; % is scaled to controls: 0 for no effect and ±100 for the full control effect
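Cell-based qHTS: luciferase-tagged P. falciparum in erythrocytes (2% hematocrit, 0.05% parasitemia final) incubated with compounds for 96 hours, 37 C, 5% CO2; luciferase detection reagent then added and luminescence measured.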
Starred values were filed as active, the others as inactive; i = inactive; ? = inconclusive; · = no result given; [ ] = another dose, or the depositor's remark. Hits are enriched below; roughly 21% of the tested compounds scored in any of these assays. Unless noted, calls follow the shape of the full dose curve.

SMILES	Cycloheximide cs	NS1 inh	Pf growth 48h	SARS PLP yeast	Shiga toxin inh	Pf growth 96h
COCc1cc(SC2CCCCC2)nc(C)n1	-2	1%	10%	0%	7	20%
COc1ccccc1N1CCN(C(c2ccccn2)c2nnnn2C2CCCCC2)CC1 (stereo not drawn)	-4	-19%	9.3µM*	-6%	-9	·
COCc1ccc(CN2CCCC(C(=O)c3sccc3C)C2)o1 (stereo not drawn)	1	1%	14%	1%	-9	15µM*
CCOC(=O)[C@H]1[C@H]2COc3ccc(Br)cc3[C@@H]2N2C(=O)c3cc(Br)ccc3NC(=O)[C@@]12C	·	·	?	-10%	·	8.3µM*
CCOC(=O)c1ccccc1NC(=O)c1cccc2c1C(=O)N(C1CCN(C(=O)OCC)CC1)C2	-4	-65%	·	10%	3	-3%
Cc1cc(N/C(=N/S(=O)(=O)c2cc(F)ccc2F)c2ccccc2)n(-c2ccccc2)n1	15*	-18%	?	-6%	16	12%
COc1ccc(C)cc1NC(=O)CCc1c(C)nn(-c2ccc(N3CCCCC3)nn2)c1C	18*	?	-17%	-7%	45	-18%
Cc1cc(/C=C2\SC(=O)NC2=O)c(C)n1-c1ccc(N(C)C)cc1	-2	0%	11%	-4%	-7	4%
O=C(COC(=O)c1cnc(Cl)c(Cl)c1)NCc1cccs1	-3	-1%	0%	0%	-4	15%
Cc1cc(NC(=O)CSCC(=O)N(c2ccc(F)cc2)C(C(=O)NC2CCCCC2)c2ccc(O)c(O)c2)no1 (stereo not drawn)	-1	5%	?	0%	-3	15µM*
CCn1c(CNc2nc(-c3ccccc3)cs2)nnc1SCC(=O)NCc1ccccc1	9	19%	?	21%	9	-23%
Cc1cc(C(=O)CSc2nnc(-c3ccco3)o2)c(C)n1Cc1ccco1	31*	2%	-11%	-4%	96*	?
Nc1nc(=O)c2[nH]cnc2n1O	·	0%	·	·	·	·
NS(=O)(=O)c1ccc(CNc2nc(-c3cccnc3)nc3ccccc23)cc1	-1	?	?	1%	-8	?
CCOc1ccc(-c2ccc(SCC(=O)N3CCN(c4ccccc4)CC3)nn2)cc1	3	2%	-9%	19%	3	38%
COc1ccccc1N(C)S(=O)(=O)c1ccc(C(=O)Nc2cc(F)ccc2C)cc1	·	·	·	3%	·	·
CCc1ccccc1NC(=O)c1ccc(OCc2c(C)noc2C)cc1	·	·	·	6%	·	·
O=C(CN1C(=O)NC2(CCCCC2)C1=O)N1CCOCC1	·	·	10%	1%	·	-5%
COC(=O)C1=C(C)N=C2SC(C#N)=C(N)N2C1c1ccc(OCc2ccccc2)cc1 (stereo not drawn)	-1	9%	·	-12%	-15	12µM*
CCCCCc1nc2sc3c(c2c(=O)n1NC(=O)c1ccc([N+](=O)[O-])cc1)CC(C)(C)OC3	-2	-5%	0%	-44%	0	-40%
Cc1ccc(-n2ncc3c(=O)n(CC(=O)N(C(C)C)C(C)C)cnc32)cc1	-2	1%	1%	-1%	-12	13µM*
COc1ccc(-n2nc([N+](=O)[O-])c(=NCCc3ccc(C)cc3)n2O)cc1	5	·	26%	-5%	47	?
Cc1cc(Cl)ccc1OCc1nnc(-c2ccccc2C)o1	·	·	41%	2%	·	55%
O=C(CSc1nc2ccccc2n1-c1ccccc1)Nc1ncc(Cl)cc1Cl	-2	12%	?	-11%	-4	10µM*
Cc1cnc(C(=O)NCCc2ccc(C(F)(F)F)cc2)cn1	1	9%	23%	0%	-8	7%
SMILES	Cycloheximide cs	NS1 inh	Pf growth 48h	SARS PLP yeast	Shiga toxin inh	Pf growth 96h
Cc1nc(N/N=C/c2ccccn2)sc1C	7	-47%	-71%	-86%	0	-100%
C[n+]1ccc(C(=O)Nc2ccccc2Cl)cc1	-2	-2%	20%	?	-11	13µM*
CC1CC2(O)c3no[n+]([O-])c3CCC2N1O (stereo not drawn)	-4	3%	13%	1%	-2	10µM*
CC(C)(C)C1CCC(=NNC(=O)CC(=O)NCc2ccccc2)CC1 (stereo not drawn)	-3	-1%	10%	-19%	-3	2.1µM*
Cn1cc(S(=O)(=O)N2CCCC2)cc1C(=O)Nc1cccc(C(F)(F)F)c1	-2	9%	?	2%	2	-1%
O=C(NC(NC1CCS(=O)(=O)C1)C(=O)c1cccs1)c1ccccc1 (stereo not drawn)	3	10%	13%	2%	-4	·
COC(=O)C1=C(c2ccc(F)cc2OCc2ccccc2)C[C@@H]2CC[C@H]1N2C(=O)NCc1ccccc1	·	·	9.3µM*	-1%	·	4.1µM*
O=C1N(Cc2ccc(F)cc2)CCN1c1ccc(F)cc1	29*	-6%	86%	-1%	58*	124%
CC1=C(C(N)=O)C(c2ccncc2)n2nc(-c3ccccc3Cl)nc2N1 (stereo not drawn)	-6	13%	50%	8%	-15	-3%
C=C(C)C(=O)OCC(=O)NCc1ccccc1	36*	·	-2%	-3%	114*	?
CS(=O)(=O)N(CC(=O)N1CCOCC1)Cc1ccc(Cl)cc1	1	-15%	-2%	1%	2	7.4µM*
C[C@H](Cn1cnc2c(N)ncnc21)OCP(=O)(O)O	·	·	8%	·	·	-13%
CCC(C)(C)n1nnnc1C(c1cccs1)N1CCc2ccccc21 (stereo not drawn)	-1	-76%	9.3µM*	-9%	7	8%[5.75 µM]
Cc1ccccc1OCc1nc(-c2ccc(NC(=O)c3ccc4c(c3)OCO4)cc2)no1	15	1%	?	0%	20	-7%
O=C(O)c1ccccc1C(=O)c1ccc2c(c1)N(Cc1ccc(Cl)c(Cl)c1)C(=O)CO2	-2	-10%	-119%	0%	-8	0%
COC(=O)c1oc2ccccc2c1N	11	-10%	·	-2%	18	60%
Cn1c(-c2ccc(F)cc2)cnc1NCc1cc2c(cc1[N+](=O)[O-])OCO2	33*	?	12µM*	-16%	28	40%
Cn1cnc2cc(NCc3ccc(Cl)cc3)ccc21	45*	4%	77%	-2%	60*	?
Cc1cc(/C=C2\SC(=O)N(C)C2=O)c(C)n1-c1ccc(O)cc1	34*	-103%	280%	-15%	51*	275%
CCOc1ccccc1N(C(=O)c1snc(C(N)=O)c1N)C(CC)C(=O)NC1CCCC1 (stereo not drawn)	-3	21%	-27%	-7%	10	7%
Cc1ccccc1C(=O)N1CCC(C(=O)N(C)CCOc2ccccc2)CC1	-3	-4%	?	-3%	-7	-10%
NCCCn1c(C(=O)c2cc(Cl)c(N)c(Cl)c2)c2ccc([N+](=O)[O-])cc2[n+]1[O-]	·	·	12µM*	8%	·	?
O=c1[nH]c(SCCOc2cccc3ccccc23)nc2ccccc12	13	·	-10%	2%	25	2.1µM*
